For some of these results: Potency and affinity values are given separately.

Common to all, as to set-up: scale not given: direction of the effect not stated beside the values
In assay [1] the target is Protein translocase subunit SecA (Escherichia coli (strain K12)) (UniProt P10408). In words: Assay to Identify E. coli SecA ATPase Inhibitors. The note with it: 30 µM. The format is functional.
The target in assay [2] is T1, Ubiquitin-activating enzyme e1, putative (Leishmania donovani (strain BPK282A1)) (UniProt E9BSI1).
T1 sequence (whole entry): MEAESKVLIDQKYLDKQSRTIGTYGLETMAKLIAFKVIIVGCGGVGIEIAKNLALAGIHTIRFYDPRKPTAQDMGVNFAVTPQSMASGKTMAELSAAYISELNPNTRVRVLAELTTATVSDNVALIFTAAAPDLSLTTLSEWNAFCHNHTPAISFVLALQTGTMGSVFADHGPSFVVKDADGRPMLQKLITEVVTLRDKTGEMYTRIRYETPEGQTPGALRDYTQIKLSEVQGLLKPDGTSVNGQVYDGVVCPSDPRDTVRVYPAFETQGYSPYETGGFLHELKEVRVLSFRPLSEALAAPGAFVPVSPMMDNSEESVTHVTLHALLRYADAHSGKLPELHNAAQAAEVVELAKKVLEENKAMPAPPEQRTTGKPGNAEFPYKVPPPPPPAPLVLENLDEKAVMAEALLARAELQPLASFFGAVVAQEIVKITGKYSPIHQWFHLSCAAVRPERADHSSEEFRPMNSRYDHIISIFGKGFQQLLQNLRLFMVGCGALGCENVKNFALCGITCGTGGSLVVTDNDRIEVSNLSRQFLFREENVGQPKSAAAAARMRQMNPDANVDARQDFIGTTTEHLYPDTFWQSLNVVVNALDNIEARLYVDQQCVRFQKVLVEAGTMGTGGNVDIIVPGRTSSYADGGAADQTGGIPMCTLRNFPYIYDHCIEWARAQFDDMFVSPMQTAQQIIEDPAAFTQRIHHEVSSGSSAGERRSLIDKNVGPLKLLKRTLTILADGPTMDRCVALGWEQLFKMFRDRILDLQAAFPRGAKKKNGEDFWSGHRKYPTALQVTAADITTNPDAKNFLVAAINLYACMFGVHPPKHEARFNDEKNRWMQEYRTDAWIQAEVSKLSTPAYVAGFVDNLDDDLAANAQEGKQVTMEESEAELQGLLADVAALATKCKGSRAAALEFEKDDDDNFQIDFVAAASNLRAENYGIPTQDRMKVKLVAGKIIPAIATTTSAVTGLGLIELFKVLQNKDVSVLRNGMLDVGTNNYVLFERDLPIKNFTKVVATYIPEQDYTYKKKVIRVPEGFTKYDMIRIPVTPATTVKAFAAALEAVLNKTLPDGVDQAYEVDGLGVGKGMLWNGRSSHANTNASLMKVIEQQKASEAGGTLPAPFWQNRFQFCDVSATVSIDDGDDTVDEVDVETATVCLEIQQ
In words: Leishmania donovani Ubiquitin Activating Enzyme (LdE1). Format: functional. The note with it: 30 µM.

The target of assay [3] is AMP-activated protein kinase, AMPK (Homo sapiens) (UniProt P54646+O43741+P54619+Q9UGJ0+Q9Y478+Q13131+Q9UGI9). In words: AMP-dependent Kinase enzyme assay. An in vitro enzyme assay that detects ADP turnover that is directly proportional to AMPK activity. This uses naive AMPK that is activated during the assay with MK-8722. The format is functional. The note with it: 30 µM.

Assay [4] addresses Sialic acid-binding Ig-like lectin 9 (Homo sapiens) (UniProt Q9Y336). In words: Hs-Siglec9 ALPHAscreen SOP 20170721. The note with it: 10 µM.
The test system of assay [5] is Trypanosoma cruzi. In words: Trypanosoma cruzi phosphomannomutase and mannose-1-phosphate guanylyltransferase assay. The format is functional. The note with it: 10 µM.
Assay [6] has as its target T2, Arginase-2, mitochondrial (Homo sapiens) (UniProt P78540).
T2 sequence (whole entry): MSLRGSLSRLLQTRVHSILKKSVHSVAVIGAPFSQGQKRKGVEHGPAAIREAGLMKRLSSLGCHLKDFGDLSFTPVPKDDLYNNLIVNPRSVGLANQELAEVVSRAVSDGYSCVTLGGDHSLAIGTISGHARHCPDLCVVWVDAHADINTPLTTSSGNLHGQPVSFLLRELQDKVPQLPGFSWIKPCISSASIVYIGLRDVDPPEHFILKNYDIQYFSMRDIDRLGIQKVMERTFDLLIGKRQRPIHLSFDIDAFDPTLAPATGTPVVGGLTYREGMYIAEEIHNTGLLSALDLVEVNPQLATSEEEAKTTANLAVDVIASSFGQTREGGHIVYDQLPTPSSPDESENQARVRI
In words: in vitro enzyme assay to detect the production of urea directly proportional to the activity of Arginase II. Note: in the data most compounds retested in dose-response had high values. Format: functional. Conditions: 33.3 µM.

Assay [7] has as its target T3, Proteasome subunit beta (Trypanosoma cruzi) (UniProt O96673).
T3 sequence (whole entry): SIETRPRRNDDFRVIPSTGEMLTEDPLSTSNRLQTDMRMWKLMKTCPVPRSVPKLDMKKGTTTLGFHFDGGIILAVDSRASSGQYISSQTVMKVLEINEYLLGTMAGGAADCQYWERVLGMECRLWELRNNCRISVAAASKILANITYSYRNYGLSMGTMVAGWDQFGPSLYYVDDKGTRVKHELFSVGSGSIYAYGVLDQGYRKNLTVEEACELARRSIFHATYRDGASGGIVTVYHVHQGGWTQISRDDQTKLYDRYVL
In words: Trypanosoma cruzi proteasome chymotrypsin-like activity (TcProtChymo) assay. Note: in the data most compounds retested in dose-response had high values. The format is functional. The note with it: 9.37 µM.

The species named for assay [8] is Homo sapiens. In words: To identify inhibition of the IFN signalling (Jak-Stat) pathway via expression of an eGFP reporter gene under the control of an IFN-stimulated response element (ISRE) containing MxA promoter. The format is functional. The note with it: 30 µM.
Assay [9] addresses T4, Tyrosyl-tRNA synthetase, putative (Trypanosoma cruzi (strain CL Brener)) (UniProt Q4DSP6).
T4 sequence (whole entry): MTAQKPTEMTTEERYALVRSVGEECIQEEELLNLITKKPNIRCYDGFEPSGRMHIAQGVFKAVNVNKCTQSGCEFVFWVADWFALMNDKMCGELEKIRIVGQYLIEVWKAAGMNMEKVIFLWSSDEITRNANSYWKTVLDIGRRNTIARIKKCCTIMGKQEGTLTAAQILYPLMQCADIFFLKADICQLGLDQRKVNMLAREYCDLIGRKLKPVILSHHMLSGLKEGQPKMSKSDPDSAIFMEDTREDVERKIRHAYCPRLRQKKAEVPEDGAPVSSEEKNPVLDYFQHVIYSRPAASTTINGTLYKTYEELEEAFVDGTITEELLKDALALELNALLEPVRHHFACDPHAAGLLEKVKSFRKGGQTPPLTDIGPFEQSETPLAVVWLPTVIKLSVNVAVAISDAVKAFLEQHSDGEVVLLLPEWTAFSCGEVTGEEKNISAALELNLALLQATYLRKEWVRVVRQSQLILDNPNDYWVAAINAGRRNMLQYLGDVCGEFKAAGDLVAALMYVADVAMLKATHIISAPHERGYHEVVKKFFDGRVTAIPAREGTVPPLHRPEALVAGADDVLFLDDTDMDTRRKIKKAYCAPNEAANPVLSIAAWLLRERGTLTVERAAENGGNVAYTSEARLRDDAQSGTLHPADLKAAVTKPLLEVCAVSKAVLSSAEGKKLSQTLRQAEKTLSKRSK
In words: Trypanosoma cruzi tyrosyl tRNA synthetase (TcYRS) _High Tyrosine SOP. Note: in the data most compounds retested in dose-response had high values. The note with it: 30 µM. The format is functional.

Assay [10] concerns the target T4, Tyrosyl-tRNA synthetase, putative (Trypanosoma cruzi (strain CL Brener)). In words: Trypanosoma cruzi tyrosyl tRNA synthetase (TcYRS) SOP. Format: functional. Conditions: 30 µM.
The target of assay [11] is Chromo domain-containing protein 1 (Saccharomyces cerevisiae (strain ATCC 204508 / S288c) (Baker's yeast)) (UniProt P32657). In words: ScCHD-1 Enzyme Inhibition Assay. Note: in the data most compounds retested in dose-response had high values. The format is functional. The note with it: 30 µM.
Chain of Chromo domain-containing protein 1 (Saccharomyces cerevisiae (strain ATCC 204508 / S288c) (Baker's yeast)) (P32657 whole entry, the tested form may be a part): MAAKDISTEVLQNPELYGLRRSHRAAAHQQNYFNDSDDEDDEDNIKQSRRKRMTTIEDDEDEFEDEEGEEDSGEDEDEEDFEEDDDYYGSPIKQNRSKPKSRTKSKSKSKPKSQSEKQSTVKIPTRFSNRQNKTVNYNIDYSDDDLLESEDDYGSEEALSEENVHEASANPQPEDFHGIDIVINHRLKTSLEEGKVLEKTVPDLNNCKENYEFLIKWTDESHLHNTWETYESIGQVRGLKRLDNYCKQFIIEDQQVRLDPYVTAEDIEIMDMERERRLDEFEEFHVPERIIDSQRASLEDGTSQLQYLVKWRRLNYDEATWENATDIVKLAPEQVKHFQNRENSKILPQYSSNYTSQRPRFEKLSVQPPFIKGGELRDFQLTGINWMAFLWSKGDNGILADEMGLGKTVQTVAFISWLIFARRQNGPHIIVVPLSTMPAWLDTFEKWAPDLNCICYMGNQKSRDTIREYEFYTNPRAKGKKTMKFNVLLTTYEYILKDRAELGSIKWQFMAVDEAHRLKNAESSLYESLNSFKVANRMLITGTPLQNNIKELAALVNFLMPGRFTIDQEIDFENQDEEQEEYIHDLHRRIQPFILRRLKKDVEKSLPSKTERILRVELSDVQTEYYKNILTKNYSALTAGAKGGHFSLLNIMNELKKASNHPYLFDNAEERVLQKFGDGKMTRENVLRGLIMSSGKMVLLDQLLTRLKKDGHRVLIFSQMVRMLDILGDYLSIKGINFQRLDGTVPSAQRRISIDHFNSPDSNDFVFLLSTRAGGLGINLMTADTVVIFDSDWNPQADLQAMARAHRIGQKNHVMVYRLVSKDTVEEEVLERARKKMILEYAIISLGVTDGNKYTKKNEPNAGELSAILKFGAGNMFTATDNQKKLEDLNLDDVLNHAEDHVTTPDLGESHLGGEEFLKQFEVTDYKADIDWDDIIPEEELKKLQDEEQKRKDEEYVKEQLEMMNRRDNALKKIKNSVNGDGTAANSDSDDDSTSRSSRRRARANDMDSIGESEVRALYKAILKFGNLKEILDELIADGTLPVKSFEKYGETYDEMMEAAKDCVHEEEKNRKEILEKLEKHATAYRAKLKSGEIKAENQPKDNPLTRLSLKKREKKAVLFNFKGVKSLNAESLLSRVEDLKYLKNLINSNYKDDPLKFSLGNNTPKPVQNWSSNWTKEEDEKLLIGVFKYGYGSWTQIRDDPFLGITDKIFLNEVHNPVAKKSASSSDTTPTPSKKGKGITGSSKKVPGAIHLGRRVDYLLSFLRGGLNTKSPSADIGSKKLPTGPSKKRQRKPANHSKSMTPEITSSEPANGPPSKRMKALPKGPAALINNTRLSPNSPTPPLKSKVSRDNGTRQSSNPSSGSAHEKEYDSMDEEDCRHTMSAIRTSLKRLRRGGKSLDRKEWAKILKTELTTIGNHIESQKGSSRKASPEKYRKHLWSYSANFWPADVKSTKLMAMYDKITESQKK

Chain of Sialic acid-binding Ig-like lectin 9 (Homo sapiens) (Q9Y336 whole entry): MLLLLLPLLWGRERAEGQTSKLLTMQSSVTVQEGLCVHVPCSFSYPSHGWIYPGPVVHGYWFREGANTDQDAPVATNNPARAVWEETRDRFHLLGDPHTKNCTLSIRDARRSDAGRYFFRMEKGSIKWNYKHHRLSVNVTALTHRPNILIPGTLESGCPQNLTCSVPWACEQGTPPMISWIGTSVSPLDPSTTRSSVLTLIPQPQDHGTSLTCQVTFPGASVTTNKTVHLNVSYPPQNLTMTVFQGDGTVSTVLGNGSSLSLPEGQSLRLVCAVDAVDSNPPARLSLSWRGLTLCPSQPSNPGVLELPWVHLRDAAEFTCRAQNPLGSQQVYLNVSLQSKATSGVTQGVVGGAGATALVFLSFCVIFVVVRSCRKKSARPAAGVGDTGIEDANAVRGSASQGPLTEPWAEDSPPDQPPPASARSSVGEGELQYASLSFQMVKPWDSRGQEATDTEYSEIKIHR
Chain of Protein translocase subunit SecA (Escherichia coli (strain K12)) (P10408 whole entry): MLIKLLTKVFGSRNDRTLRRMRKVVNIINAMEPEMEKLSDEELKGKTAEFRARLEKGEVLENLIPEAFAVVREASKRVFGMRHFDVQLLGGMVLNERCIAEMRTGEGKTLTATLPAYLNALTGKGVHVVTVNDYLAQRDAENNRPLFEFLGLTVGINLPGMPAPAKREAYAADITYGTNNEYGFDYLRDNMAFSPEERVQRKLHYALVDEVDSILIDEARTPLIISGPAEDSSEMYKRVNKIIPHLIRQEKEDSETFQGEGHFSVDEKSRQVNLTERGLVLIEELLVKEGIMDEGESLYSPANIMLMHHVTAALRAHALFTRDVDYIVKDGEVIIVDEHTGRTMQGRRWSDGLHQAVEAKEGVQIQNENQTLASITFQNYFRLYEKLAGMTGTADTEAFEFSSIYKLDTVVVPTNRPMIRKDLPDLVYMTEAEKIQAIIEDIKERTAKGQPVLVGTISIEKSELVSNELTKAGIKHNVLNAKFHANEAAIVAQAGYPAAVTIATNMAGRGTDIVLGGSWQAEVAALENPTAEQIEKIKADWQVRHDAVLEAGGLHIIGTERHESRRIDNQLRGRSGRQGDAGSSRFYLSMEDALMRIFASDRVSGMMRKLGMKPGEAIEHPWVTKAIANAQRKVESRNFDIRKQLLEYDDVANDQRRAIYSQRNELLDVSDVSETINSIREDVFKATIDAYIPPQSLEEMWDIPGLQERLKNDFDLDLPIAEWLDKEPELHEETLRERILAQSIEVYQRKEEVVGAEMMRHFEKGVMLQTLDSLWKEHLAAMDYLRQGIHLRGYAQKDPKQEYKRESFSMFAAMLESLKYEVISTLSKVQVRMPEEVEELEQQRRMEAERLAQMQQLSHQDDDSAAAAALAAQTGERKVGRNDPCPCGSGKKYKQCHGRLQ

In the case of `Cn1cc(C2COC3(CCN(C(=O)Cn4cccn4)CC3)C2)cn1` (stereo unspecified), the Percent Effect in assay [1] was -2.57%; in assay [2], 13.5%; in [3], -8.57%; in assay [4], -2.55%; in assay [5] it was 2.25%; in assay [6], 2.23%. For the same compound, the Percent Effect in assay [7] was determined as 24%; in assay [8], 3.24%; in assay [9], 4.32%; in assay [10], 17.9%; in assay [11], 2.16%.
As to `Cc1nccc(-c2cccc(NCC(=O)N3CCCCCCC3)c2)n1`, the Percent Effect in [1] is -8%; in assay [2], -5.26%; in assay [3], 11.7%; in assay [4] it was -8.15%; in assay [5], -0.28%; in [6] it was -0.36%. The Percent Effect is 5.16% in assay [7]; 28.6% in assay [8]; 2.46% in assay [9]; -1.24% in assay [10]; -1.53% in [11].
Take `CCc1c(C(=O)NCC2CCS(=O)(=O)C2)cnn1-c1ccc(C)cc1` (stereo unspecified): the Percent Effect is -3.51% in assay [1]; 17.7% in assay [2]; -2.2% in assay [3]; -1.25% in assay [4]; 2.74% in [5]; 4.94% in assay [6]. Further, the Percent Effect in assay [7] was 2.54%; in assay [8], 5.86%; in assay [9], 5.42%; in assay [10], 21.5%; in assay [11], -6.44%.
On to `Cc1c(C(=O)NCC2CCCO2)nnn1-c1cccc2c1CCN(C)C2` (stereo unspecified), for which the Percent Effect in assay [1] is -7.71%; in assay [2] it was 2.63%; in assay [3], -11.9%; in assay [4], -4.47%; in assay [5], -1.27%; in assay [6], 2.37%. For the same compound, the Percent Effect was 6.42% in assay [7]; 27.2% in [8]; -1.06% in [9]; -2.6% in [10]; 88% in [11].
With `CC(=O)c1cccc(NC(=O)CN2CCCCC2C2OCCO2)c1` (stereo unspecified), the Percent Effect in assay [1] is -5.29%; in assay [2] it was 5.41%; in assay [3], 1.19%; in assay [4], -1.14%; in assay [5], -2.54%; in assay [6], 5%. Moreover, the Percent Effect in assay [7] is 8.37%; in assay [8] it was -2.75%; in assay [9] it was 5.94%; in assay [10] it was 11%; in assay [11] it was -4.75%.
As for `CN(Cc1nccn1CC(F)(F)F)C(=O)c1ccc(F)cc1F`, the Percent Effect was -4.89% in assay [1]; 5.26% in [2]; 5.36% in assay [3]; 6.23% in [4]; -5.16% in assay [5]; -5.92% in assay [6]. The Percent Effect is 12.8% in assay [7]; -12.9% in assay [8]; 6.38% in assay [9]; 7.79% in [10]; 3.79% in assay [11].
On to `NC(=O)C1CCCN(Cc2c(-c3ccco3)[nH]c3ncccc23)C1` (stereo unspecified), for which the Percent Effect in assay [1] was -1.81%; in assay [2], 12.2%; in assay [3], -2.48%; in [4], 1.48%; in assay [5] it was -3.16%; in assay [6] it was 1.16%. The Percent Effect in assay [7] is 9.83%; in assay [8] it was 23.8%; in assay [9], 7.53%; in assay [10] it was 14.3%; in [11] it was -8.85%.
`CCCn1nccc1C(=O)N1CCCN(CCCc2ccccc2)CC1`: the Percent Effect was -5.36% in assay [1]; 11% in assay [2]; -4.71% in assay [3]; 8.5% in [4]; 7.14% in assay [5]; -4.79% in assay [6]. Besides, the Percent Effect in assay [7] is 16.2%; in [8], 4.05%; in assay [9] it was 7.29%; in assay [10] it was 8.64%; in assay [11], -1.42%.
On to `Cn1cc(CN2C[C@@H]3CN(Cc4ccoc4)CCO[C@@H]3C2)cn1`, for which the Percent Effect in assay [1] was -1.93%; in assay [2], 7.79%; in [3], 7.44%; in assay [4], 0.861%; in assay [5] it was -2.07%; in [6] it was 7.1%. In addition, the Percent Effect in assay [7] was 1.57%; in assay [8], 10.9%; in assay [9] it was 0%; in assay [10], 16.7%; in assay [11], -4.4%.
In the case of `OC1(Cn2ccc3ccncc32)CCN(Cc2ccccn2)CC1`, the Percent Effect in [1] is 0.875%; in [2] it was 6.76%; in [3], 1.5%; in assay [4], 0.0823%; in [5], -10.7%; in assay [6] it was 2.55%. The Percent Effect in assay [7] is 8.42%; in [8], 17.6%; in assay [9], -1.07%; in [10] it was 9.09%; in assay [11], -2.25%.
As to `Cc1noc(C)c1CN1CCN(Cc2ccncc2)c2ncccc2C1`, the Percent Effect in assay [1] was -3.04%; in assay [2] it was 8%; in [3], 4.68%; in [4], 2.81%; in [5] it was -6.5%; in [6], -1.17%. In addition, the Percent Effect in [7] was 2.56%; in assay [8] it was 16.7%; in assay [9], 7.45%; in assay [10] it was 8.97%; in assay [11], -0.129%.

(Values after ChEMBL document CHEMBL3988442, “University of Dundee, Small-Polar-MMV Screening Library” (2021).)
